Results as given in PubChem BioAssay (NCATS).
Inconclusive results are not listed. Active and inactive are the calls of the source. Calls come from the whole dose curve; as a rule, active = well fitted inhibition curve with a large enough effect; inconclusive = small, poorly fitted or top-dose-only effect; inactive = flat fitted curve, though single readings scatter.

Columns and labels:
Assay in all cases: qHTS profiling for inhibitors of Plasmodium falciparum proliferation (AID 504749); note: nearly all actives have a fitted effect of over 60% in size
Conditions in all cases: P. falciparum in erythrocytes, SYBR Green DNA, 72 h; series mostly up to 28.7 µM
CP252 = test system: CP252
Procedure, shortened: (§1)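 Fluorescence of SYBR Green-bound parasite DNA, read at 485/535 nm, served as the growth measure. Infected erythrocytes were cultured with compound 72 h; artemisinin (0.29 uM) and DMSO wells defined the normalization range.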

CP256 = test system: CP256
Procedure, shortened: as §1

CP260 = test system: CP260
Procedure, shortened: as §1

CP262 = test system: CP262
Procedure, shortened: as §1

CP265 = test system: CP265
Procedure, shortened: as §1

CP266 = test system: CP266
Procedure, shortened: as §1

CP269 = test system: CP269
Procedure, shortened: as §1

CP286 = test system: CP286
Procedure, shortened: as §1

CP291 = test system: CP291
Procedure, shortened: as §1

CP297 = test system: CP297
Procedure, shortened: as §1

CP305 = test system: CP305
Procedure, shortened: as §1

CP315 = test system: CP315
Procedure, shortened: as §1

CP325 = test system: CP325
Procedure, shortened: as §1

CP329 = test system: CP329
Procedure, shortened: as §1

CP335 = test system: CP335
Procedure, shortened: as §1

DFO2036 = test system: DFO2036
Procedure, shortened: as §1

DIV14 = test system: DIV14
Procedure, shortened: as §1

DIV17 = test system: DIV17
Procedure, shortened: as §1

DIV30 = test system: DIV30
Procedure, shortened: as §1

Dd2 = test system: Dd2
Procedure, shortened: as §1

ECU = test system: ECU
Procedure, shortened: as §1

FAB9 = test system: FAB9
Procedure, shortened: as §1

GB4 = test system: GB4
Procedure, shortened: as §1

HB3 = test system: HB3
Procedure, shortened: as §1

ICS = test system: ICS
Procedure, shortened: as §1

JCK = test system: JCK
Procedure, shortened: as §1

N140 = test system: N140
Procedure, shortened: as §1

P93_24 = test system: P93_24
Procedure, shortened: as §1

P94_40 = test system: P94_40
Procedure, shortened: as §1

PAD = test system: PAD
Procedure, shortened: as §1

PC15 = test system: PC15
Procedure, shortened: as §1

PC26 = test system: PC26
Procedure, shortened: as §1

PC49 = test system: PC49
Procedure, shortened: as §1

SC27B = test system: SC27B
Procedure, shortened: as §1

TAB109 = test system: TAB109
Procedure, shortened: as §1

TAB113 = test system: TAB113
Procedure, shortened: as §1

TAB165 = test system: TAB165
Procedure, shortened: as §1

W2 = test system: W2
Procedure, shortened: as §1

Measured: Potency

CC(/C=C1\SC(=S)N(CC(=O)O)C1=O)=C\c1ccccc1
inactive: all assays above
